HTR5A ag: activates human HTR5A in OPRM1-OPRD1 agonist counter-screen. HTR5A agonist assay, luminescence, cell-based. activation, % at 9.3 µM. P47898. 340,000 compounds, 0.61% hits; in the data active = activation mostly above about 9.5%, no sharp cut-off; inactive = mostly below about 7.6%;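 also: 0% = cells with vehicle only and 100% = reference agonist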
Target sequence (P47898 whole entry, looked up): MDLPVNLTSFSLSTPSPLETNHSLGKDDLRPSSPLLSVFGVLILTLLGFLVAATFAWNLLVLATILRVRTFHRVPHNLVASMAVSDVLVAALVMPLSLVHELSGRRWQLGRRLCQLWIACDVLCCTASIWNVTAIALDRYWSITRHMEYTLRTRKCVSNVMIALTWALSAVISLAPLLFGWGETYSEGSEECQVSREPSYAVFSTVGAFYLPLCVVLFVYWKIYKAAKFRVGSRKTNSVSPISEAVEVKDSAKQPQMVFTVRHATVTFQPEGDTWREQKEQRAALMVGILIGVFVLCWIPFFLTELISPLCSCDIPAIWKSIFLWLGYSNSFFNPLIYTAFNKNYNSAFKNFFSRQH
beta cell repl: induces beta-cell replication in MIN6 cells | MIN6 cells proliferation, ATPlite luminescence, 48 h; cells starved in 0.2% serum; 100% = growth in 10% serum | proliferation, % at 10 µM | AID 2380 | 330,000 compounds, 0.29% hits;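 active = compounds whose signal lies at least 3.5 SD above the mean of all wells on their plate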;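 also: 0% = DMSO-treated cells in low-serum medium and 100% = 10% serum control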
pCIP destab: compounds decreasing mouse p/CIP protein stability; AID 1984; Q05BA5; 290,000 compounds, 0.01% hits; F442A p/CIP-EGFP cells, EGFP fluorescence, 16 h; decrease of EGFP signal, % at 10 µM;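 active = EGFP signal decrease of at least 30% at 10 µM or well 3 SD below plate mean, unless failing retest; inactive = the rest, including hits failing retest or dose response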
OPRM1-OPRD1 inv: inverse agonists of human mu-delta opioid receptor heterodimerization; cell-based MOR-DOR heterodimer luminescence, inverse agonism; inhibition, % at 9.3 µM; 340,000 compounds, 0.21% hits; AID 504357; in the data active = inhibition above about 22%, passing the limit was not always enough;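 also: 0% = cells with DMSO and 100% = wells without cells with DMSO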
OPRM1-OPRD1 ag: agonists of human mu-delta opioid receptor heterodimerization. P35372+P41143. cells, OPRM1-OPRD1 heterodimerization, luminescence. activation, % at 9.3 µM. 340,000 compounds, 0.3% hits. AID 504326;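 also: 0% = vehicle-treated cells and 100% = reference agonist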
HTR5A inv ag: inverse agonist of human HTR5A in OPRM1-OPRD1 counter-screen; P47898; HTR5A cell line, luminescence, inverse agonism; inhibition, % at 9.3 µM; 340,000 compounds, 0.083% hits; in the data active = inhibition mostly above about 23%, no sharp cut-off; inactive = mostly below about 18%;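 also: 0% = cells with DMSO and 100% = no-cell wells with DMSO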
OPRM1-D1 ag cf: OPRM1-OPRD1 heterodimer agonism, confirmation | shares compounds with OPRM1-OPRD1 ag | cells, MOR-DOR heterodimerization, luminescence complementation | activation, % at 9.3 µM | 830 compounds, 45% hits | AID 504904;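 also: 0% = vehicle-treated cells and 100% = reference agonist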
HTR5A ag counter: HTR5A agonism, opioid heterodimer counter-screen; shares compounds with OPRM1-OPRD1 ag; HTR5A agonist counterscreen, cell luminescence; activation, % at 9.3 µM; 830 compounds, 8% hits; in the data active = activation above about 17%;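 also: 0% = vehicle-treated cells and 100% = reference agonist response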
Active calls of the source: *. Compounds with a hit are over-represented: about 1.4% of the library has one in this group of screens. Rule as the data show it, unless noted: active = activation above about 18%; inactive = the rest.

How did O=S(=O)(c1c(Cl)cc(Br)cc1Cl)N1CCN(C(=S)NC2CC2)CC1 do in these assays?
HTR5A ag: 0; beta cell repl: -6; OPRM1-OPRD1 inv: -413; OPRM1-OPRD1 ag: 85*; HTR5A inv ag: 1; OPRM1-D1 ag cf: 122*; HTR5A ag counter: 4

How did CCc1nc(Cl)c(C#N)c2c1CCCC2 do in these assays?
HTR5A ag: 4; beta cell repl: 2; pCIP destab: 0; OPRM1-OPRD1 inv: -8; OPRM1-OPRD1 ag: 1; HTR5A inv ag: -10

What do the screens show for `CC1=C(C(=O)Nc2nc3ccccc3s2)C(c2ccco2)C(C#N)=C(SCC(=O)NC2CCCCC2)N1` (stereo unspecified)?
HTR5A ag: 1; beta cell repl: 0; pCIP destab: -4; OPRM1-OPRD1 inv: -130; OPRM1-OPRD1 ag: 26*; HTR5A inv ag: 3; OPRM1-D1 ag cf: 18; HTR5A ag counter: 1

Results for CN(C)C(CNC(=O)c1ccc(Cl)c(S(=O)(=O)N2CCCCCC2)c1)c1ccccc1 (stereo unspecified) ?
HTR5A ag: 4; beta cell repl: -3; OPRM1-OPRD1 inv: -187; OPRM1-OPRD1 ag: 36*; HTR5A inv ag: -13; OPRM1-D1 ag cf: 1; HTR5A ag counter: -3

Results for CCOC(=O)C1(CCc2ccccc2)CCN(Cc2ccc(OC)cc2)CC1 ?
HTR5A ag: -1; beta cell repl: -5; pCIP destab: 1; OPRM1-OPRD1 inv: inactive; OPRM1-OPRD1 ag: 129*; HTR5A inv ag: 3; OPRM1-D1 ag cf: 7; HTR5A ag counter: 8

What do the screens show for `CCOc1cc(CN2CCN(c3cccc(C(F)(F)F)c3)CC2)ccc1OC`?
HTR5A ag: 6; beta cell repl: -2; pCIP destab: -16; OPRM1-OPRD1 inv: -15; OPRM1-OPRD1 ag: 3; HTR5A inv ag: -17

What do the screens show for `CC(=O)Nc1nonc1NC(C)=O`?
HTR5A ag: -2; beta cell repl: -2; pCIP destab: 4; OPRM1-OPRD1 inv: 0; OPRM1-OPRD1 ag: 0; HTR5A inv ag: 6

How did NC(N)=NC(=O)c1nc(Cl)c(N2CCCCCC2)nc1N do in these assays?
HTR5A ag: -3; beta cell repl: -6; OPRM1-OPRD1 inv: -389; OPRM1-OPRD1 ag: 72*; HTR5A inv ag: 11; OPRM1-D1 ag cf: 95*; HTR5A ag counter: -2

How did Cc1cccnc1CCNC(=O)c1ccc(OC2CCN(Cc3ccccn3)CC2)cc1 do in these assays?
HTR5A ag: 0; beta cell repl: 2; pCIP destab: -8; OPRM1-OPRD1 inv: 4; OPRM1-OPRD1 ag: -1; HTR5A inv ag: 0

What do the screens show for `COc1cccc(N2CCN(c3ncnc4c3[nH]c3ccc(F)cc34)CC2C)c1` (stereo unspecified)?
HTR5A ag: 15*; beta cell repl: -6; pCIP destab: -14; OPRM1-OPRD1 inv: -256; OPRM1-OPRD1 ag: 43*; HTR5A inv ag: -25; OPRM1-D1 ag cf: -4; HTR5A ag counter: -8

What do the screens show for `CC(CC(=O)N(CCC1=CCCCC1)c1c(N)n(Cc2ccccc2)c(=O)[nH]c1=O)c1ccccc1` (stereo unspecified)?
HTR5A ag: -4; beta cell repl: -7; OPRM1-OPRD1 inv: -257; OPRM1-OPRD1 ag: 39*; HTR5A inv ag: -17; OPRM1-D1 ag cf: 33*; HTR5A ag counter: 10

Results for COc1ccc(S(=O)(=O)N2CCOCC2)cc1NC(=O)COC(=O)c1ccc([N+](=O)[O-])s1 ?
HTR5A ag: -1; beta cell repl: -2; OPRM1-OPRD1 inv: -15; OPRM1-OPRD1 ag: 3; HTR5A inv ag: 6

Results for CCCOc1ccc(C(=O)Nc2ccc(N3CCN(C(=O)c4ccco4)CC3)cc2)cc1 ?
HTR5A ag: 0; beta cell repl: 3; pCIP destab: -8; OPRM1-OPRD1 inv: -119; OPRM1-OPRD1 ag: 23*; HTR5A inv ag: 3; OPRM1-D1 ag cf: 1; HTR5A ag counter: -6
